Hits are enriched below; roughly 4.7% of the tested compounds scored in any of these assays.
TRHR enhancer: qHTS for Small Molecule Agonists and Allosteric Enhancers of Human TRH Receptor: Primary Screen for Enhancers; Thyrotropin-releasing hormone receptor (Homo sapiens), P34981; TRHR cells, fluo-8 calcium fluorescence, EC20 TRH enhancement; enhancement, % at 2 µM; 360,000 compounds, 0.66% hits; AID 493056, 2011; in the data active means enhancement above about 30%; further: 0% is about no effect
Target sequence (P34981 whole entry, looked up): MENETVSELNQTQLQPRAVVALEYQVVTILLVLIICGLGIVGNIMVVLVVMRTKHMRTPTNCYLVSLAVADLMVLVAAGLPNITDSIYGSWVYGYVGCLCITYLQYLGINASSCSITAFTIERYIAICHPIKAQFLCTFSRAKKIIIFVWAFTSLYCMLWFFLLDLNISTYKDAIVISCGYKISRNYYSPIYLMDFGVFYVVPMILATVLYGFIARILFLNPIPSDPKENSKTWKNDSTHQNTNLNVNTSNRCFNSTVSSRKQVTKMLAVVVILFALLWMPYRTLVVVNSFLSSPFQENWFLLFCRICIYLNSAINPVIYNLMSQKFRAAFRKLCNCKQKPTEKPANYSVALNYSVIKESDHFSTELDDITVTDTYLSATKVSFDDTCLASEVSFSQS
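TRHR-expressing cells loaded with fluo-8 calcium dye were read kinetically (ex 480/em 530) during compound addition, then stimulated with an EC20 of TRH (10 nM final). Enhancement of the Gq-mediated intracellular calcium response was scored.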
D1 potentiator: Potentiators of Human D1 Dopamine Receptor: qHTS | D(1A) dopamine receptor (Homo sapiens), P21728 | HEK293 TREx D1 cells, calcium flux, dopamine EC20 potentiation | potentiation, % at 10 µM | 360,000 compounds, 0.036% hits | AID 504651, 2011; in the data active means potentiation above about 30%; further: 0% is about no effect
D1 agonist: Allosteric Agonists of the Human D1 Dopamine Receptor: qHTS | HEK293 T-REx D1 cells, calcium flux, agonist mode | activation, % at 2 µM | 360,000 compounds, 1% hits; further: 0% is about no effect
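Tetracycline-induced HEK293 TREx D1 cells, force-coupled to calcium signalling, were dye-loaded with a no-wash calcium kit. Compound was pin-added after a 10 s baseline. Fluorescence was read kinetically at 1 cycle/s for 180 s, with calcium rises flagged as agonism.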
D1 antagonist: Antagonist of Human D 1 Dopamine Receptor: qHTS; activity change, negative = inhibition, % at 10 µM; 360,000 compounds, 3.2% hits; HEK293 TREx D1 cells, calcium flux, dopamine EC80; stronger effect = lower value; AID 504652, 2011; D(1A) dopamine receptor (Homo sapiens), P21728; in the data active means activity change below about -30%; further: on the % scale 0 is the no-effect control and ±100 the full control effect
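Allosteric or orthosteric antagonism assessed as attenuation of the calcium response to EC80 dopamine, added 180 s after compound, in induced HEK293 Trex D1 cells loaded with no-wash calcium dye.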
TRHR agonist: qHTS for Small Molecule Agonists and Allosteric Enhancers of Human TRH Receptor: Primary Screen for Agonists; Thyrotropin-releasing hormone receptor (Homo sapiens), P34981; activation, % at 2 µM; AID 493084, 2011; TRHR cells, calcium flux fluo-8, FDSS agonist mode; 360,000 compounds, 0.18% hits; further: 0% is about no effect
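In this calcium-flux screen, cells bearing human TRHR are dye-loaded with fluo-8, baselined for 10 cycles, then exposed to library compounds; positive kinetic calcium responses during the agonist phase mark hits, with TRH as control.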
* = called active by the depositor. Unless noted, no stated cut-off is given here; in the data, active means activation above about 30%; inactive means the rest.

Cc1cn2c(=O)cc(COC(=O)COc3ccccc3C)nc2s1 was read as TRHR enhancer -3, D1 potentiator -9, D1 agonist 13, D1 antagonist -30* and TRHR agonist 0.
O=C(CCSCc1ccccc1Cl)NCc1ccc(F)cc1Cl was read as TRHR enhancer 2, D1 potentiator -1, D1 agonist 68*, D1 antagonist -19 and TRHR agonist 0.
Screening CN(Cc1nccs1)C(=O)c1ccc(OC2CCN(CCc3ccccc3)CC2)cc1 returned TRHR enhancer 5, D1 potentiator -11, D1 agonist 6, D1 antagonist -54* and TRHR agonist 1.
For CCN(CC)CCNC(=O)c1ccc(NC(=O)c2cc(S(=O)(=O)N3CCCCC3)ccc2C)cc1 the results were TRHR enhancer -7, D1 potentiator 0, D1 agonist 0, D1 antagonist -37* and TRHR agonist 0.
`CCOC(=O)NN1C(=O)c2ccccc2NC1c1cccs1` (stereo not given) gave TRHR enhancer 5, D1 potentiator -1, D1 agonist 2, D1 antagonist -1 and TRHR agonist 0.
`CCOc1ccccc1CN1CCNC(=O)C1CC(=O)NCc1ccccn1` (stereo not given) gave TRHR enhancer -7, D1 potentiator -3, D1 agonist 1, D1 antagonist 5 and TRHR agonist 0.
`CC(C)(C)c1ccc(C(=O)Nc2ccc(Cl)cc2)cc1` gave TRHR enhancer 20, D1 potentiator 3, D1 agonist 3, D1 antagonist 6 and TRHR agonist 1.
Screening C#CCOCCOCCOCCNc1nc(N2CCN(C(=O)[C@H](Cc3cc4ccccc4[nH]3)n3cc([C@@H](N)C(C)CC)nn3)CC2)nc(N2CCN(C(=O)[C@H](CCCCN)n3cc([C@@H](N)CO)nn3)CC2)n1 (stereo not given in full) returned TRHR enhancer -3, D1 potentiator -4, D1 agonist 0, D1 antagonist -35* and TRHR agonist 1.
Screening O=C(CNC(=O)c1ccccc1F)N/N=C/c1cc(Br)ccc1OC(=O)/C=C/c1ccco1 returned TRHR enhancer -7, D1 potentiator -1, D1 agonist 4, D1 antagonist -4 and TRHR agonist 0.
CCCOc1ccc(C(=O)Nc2cc3nn(-c4ccc(CC)cc4)nc3cc2C)cc1 was read as TRHR enhancer 27, D1 potentiator -1, D1 agonist 0, D1 antagonist 12 and TRHR agonist 1.
Screening O=C(Nc1ccc(F)cc1)C1CCN(c2nc3ccccc3nc2C(F)(F)F)CC1 returned TRHR enhancer -4, D1 potentiator -3, D1 agonist 8, D1 antagonist 1 and TRHR agonist 1.
Screening COC(=O)C1=C(N)Oc2cc(C)n(C)c(=O)c2C1c1ccc(Cl)c(Cl)c1 (stereo not given) returned TRHR enhancer -6, D1 potentiator -3, D1 agonist 0, D1 antagonist -33* and TRHR agonist 0.
Cc1ccccc1N=C(NOCc1ccc(Cl)cc1Cl)c1nonc1N was read as TRHR enhancer 21, D1 potentiator -6, D1 agonist 3, D1 antagonist -48* and TRHR agonist -2.
COc1cccc(CNC(=O)Cn2c(=O)nc(-c3ccccc3F)c3cc(Cl)ccc32)c1 was read as TRHR enhancer -5, D1 potentiator 1, D1 agonist -1, D1 antagonist -19 and TRHR agonist -1.
COc1ccccc1C(CCNCc1ccccc1)c1ccc(OC(C)C)cc1 (stereo not given) was read as TRHR enhancer 18, D1 potentiator 12, D1 agonist 28, D1 antagonist 12 and TRHR agonist 1.
Screening CC(=O)Nc1ccc(C(=O)COC(=O)CCc2ccccc2)c(F)c1 returned TRHR enhancer 5, D1 agonist 11, D1 antagonist -3 and TRHR agonist 0.
For CCOC(=O)C1CCN(C(=O)c2cc(COc3ccc(F)cc3F)on2)CC1 the results were TRHR enhancer -1, D1 potentiator 6, D1 agonist 3, D1 antagonist 0 and TRHR agonist 2.

Screening results (PubChem BioAssay)
